Morphology score data for eleven compounds are collected here from the supplement of paper PMC13380429.

The test system of the test is Vero E6 infected with SARS-CoV-2. The test is described as follows: morphology score (similarity to uninfected cells); higher = more like uninfected cells. The following applies: 24 h.
The compound `O=C(C[S+]([O-])Cc1ccco1)NC/C=C\COc1cc(CN2CCCCC2)ccn1` (stereo unspecified) [lafutidine] (10 µM) registered a morphology score of 0.0534.

Take `CC[C@H](C)C[C@H](C)CCCCCCCCC(=O)N[C@H]1C[C@@H](O)[C@@H](NCCN)NC(=O)[C@@H]2[C@@H](O)CCN2C(=O)[C@H]([C@H](O)CCN)NC(=O)[C@H]([C@H](O)[C@@H](O)c2ccc(O)cc2)NC(=O)[C@@H]2C[C@@H](O)CN2C(=O)[C@H]([C@@H](C)O)NC1=O` [caspofungin] (10 µM): the morphology score was -0.0128.

For the compound `O=S(=O)(O)c1ccc(O)cc1` [4-phenolsulfonic-acid] (10 µM), the morphology score is -0.0939.

Take `CC(C)(C)NCC(O)c1cc(Cl)c(N)c(Cl)c1` (stereo unspecified) [clenbuterol] (10 µM): the morphology score is -0.0972.

On to `COc1nc(N)nc2c1ncn2[C@@H]1O[C@H](CO)[C@@H](O)[C@@H]1O` [nelarabine] (10 µM), for which the morphology score is -0.0124.

In turn, `O=C1c2ccccc2-c2n[nH]c3cccc1c23` [pyrazolanthrone] (10 µM) showed a morphology score of 0.0961.

With `Cc1csc(S(=O)(=O)N(CC(C)C)c2cc3c(cc2OCc2ccc(C(=O)O)cc2)CCC3)n1` (10 µM), the morphology score is -0.0439.

`O=C1C[C@@H](c2ccc(O)cc2)Oc2cc(O)cc(O)c21` [naringenin] (10 µM): the morphology score came to 0.0218.

Compound `C[C@@H](N[C@H]1CCCC[C@@H]1NC(=O)c1ccc(Cl)cc1)c1cccc2ccccc12` [Calhex-231] (10 µM) came in with a morphology score of 0.134.

`COc1ccc([C@]2(C#N)CC[C@@H](C(=O)O)CC2)cc1OC1CCCC1` [cilomilast] (10 µM) had a morphology score of 0.246.

In turn, `N[C@H](C(=O)O)c1ccc(O)cc1` [oxfenicine] (10 µM) came in with a morphology score of 0.246.
